From PubChem
HSP90 inh: HSP90 refolding inhibition in rabbit reticulocyte lysate; luciferase refolding luminescence, 3 h; inhibition, % at 5.6 µM; 290,000 tested, 0.91% active;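 active = inhibition above the screen-wide mean plus 3 SD, computed separately per campaign, cut at about 16% in these data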;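 note: 0% = DMSO wells and 100% = 60 µM geldanamycin wells; inhibitors lower the luminescence because luciferase stays unfolded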
SENP8 block-1: blocks the human protease SENP8 | Q96LD8 | purified SENP8, Z-RLRGG-aminoluciferin cleavage, luminescence | inhibition, % at 10 µM | 330,000 tested, 1.2% active; in the data active = inhibition above about 50%
SENP7 inh: SENP7 protease inhibition. Q9BQF6. recombinant SENP7, Z-RLRGG-aminoluciferin luminescence, 40 min. inhibition, % at 5 µM. 330,000 tested, 1.5% active;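 active = inhibition above about 50% at the single test dose, limit read from the data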;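 note: plate controls were DMSO with enzyme for no effect and no enzyme buffer wells for full effect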
SENP8 block-2: SENP8 (human) protease inhibition; Q96LD8; AID 602440; inhibition, % at 20 µM; 360,000 tested, 0.64% active; recombinant SENP8, Nedd8 substrate fluorescence; in the data active = inhibition mostly above about 40%, no sharp cut-off; inactive = mostly below about 27%
SENP6 inh: blocks the human protease SENP6. Recombinant SENP6 catalytic domain, aminoluciferin luminescence. inhibition, % at 10 µM. 330,000 tested, 1.8% active;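 active = inhibition above about 50% at the single tested dose, limit read from the data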;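 note: plate controls were DMSO wells with enzyme for no effect and DMSO wells lacking enzyme for full effect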
Target sequence (Q9GZR1 628-1112 limits assumed): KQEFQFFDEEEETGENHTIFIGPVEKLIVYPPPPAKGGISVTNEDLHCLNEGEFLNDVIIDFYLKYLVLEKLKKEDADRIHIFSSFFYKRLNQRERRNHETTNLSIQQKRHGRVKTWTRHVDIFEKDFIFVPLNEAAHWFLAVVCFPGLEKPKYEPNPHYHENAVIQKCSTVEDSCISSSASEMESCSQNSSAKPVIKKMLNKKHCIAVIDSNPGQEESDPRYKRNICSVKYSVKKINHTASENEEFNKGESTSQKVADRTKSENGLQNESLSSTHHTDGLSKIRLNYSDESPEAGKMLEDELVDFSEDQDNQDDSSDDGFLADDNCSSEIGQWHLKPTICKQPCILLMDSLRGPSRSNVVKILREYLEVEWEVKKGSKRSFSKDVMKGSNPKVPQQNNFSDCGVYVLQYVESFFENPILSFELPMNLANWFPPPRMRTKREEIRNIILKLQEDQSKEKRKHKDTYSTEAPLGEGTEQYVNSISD
SENP8 confirm: confirmation of human SENP8 protease inhibitors | shares compounds with SENP7 inh | Recombinant SENP8, Z-RLRGG-aminoluciferin luminescence, 60 min | inhibition, % at 12.5 µM | 6,200 tested, 40% active;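 active = mean inhibition across replicates above about 50%, limit read from the data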
SENP6 confirm: confirmation of human SENP6 protease inhibitors; shares compounds with SENP7 inh; recombinant SENP6, Z-RLRGG-aminoluciferin luminescence; inhibition, % at 12.5 µM; 6,200 tested, 58% active
SENP7 confirm: confirmation of human SENP7 protease inhibitors; shares compounds with SENP7 inh; inhibition, % at 12.5 µM; 6,200 tested, 69% active; recombinant SENP7, Z-RLRGG-aminoluciferin luminescence, 40 min
Casp3 select: selectivity test for SENP inhibitors: human caspase-3 inhibition | shares compounds with SENP7 inh | purified caspase-3, Z-DEVD-aminoluciferin luminescence, 60 min | inhibition, % at 12.5 µM | 6,200 tested, 60% active;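 active = mean inhibition above about 50%, limit read from the data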;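 note: plate controls were enzyme with DMSO for no effect and wells without caspase-3 for full effect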
SENP luc ctr: luminescence interference (SENP counter-screen); shares compounds with SENP7 inh; Pre-incubated SENP8/Z-RLRGG-aminoluciferin, luciferase luminescence interference; inhibition, % at 12.5 µM; 6,200 tested, 39% active; AID 488919;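 active = mean inhibition above about 50% when retested at one dose, limit read from the data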;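 note: plate controls were DMSO wells with completed reaction for no effect and substrate without enzyme for full effect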
* marks the source's active call; other numbers are inactive results; i = inactive; / = no result shown. Only some compounds are listed: those with a hit (about 2.8% of all), similar ones and a draw of the others.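 Rule for the calls, unless noted: active = mean inhibition above about 50% in the one-dose retest (limit read from the data); inactive = the rest.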

SMILES	HSP90 inh	SENP8 block-1	SENP7 inh	SENP8 block-2	SENP6 inh	SENP8 confirm	SENP6 confirm	SENP7 confirm	Casp3 select	SENP luc ctr
Cc1ccc(/C=N/c2sc3c(c2C#N)CCC3)s1	-2	23	84*	6	78*	14	13	16	15	13
O=C(Nc1cccnc1)c1cc(-c2ccc(Cl)cc2Cl)on1	0	-4	64*	2	15	18	20	17	18	8
O=C(NCC1CCCO1)c1coc2nc3ccccc3nc12 (stereo not given)	1	10	8	-495	7	/	/	/	/	/
O=c1cc(-c2ccccc2)oc2ccc(Br)cc12	/	45	73*	15	42	8	9	14	22	6
CN(C)c1nn(C(=O)Nc2ccc(Cl)cc2Cl)cc1-c1ccccc1	-1	3	101*	8	4	-13	-8	-3	0	-8
COc1ccc(C(=O)Nc2nnc(-c3cccs3)s2)cc1	0	-9	56*	-468	-12	-4	-4	-2	19	8
Cc1nc(N/N=C\c2ccc3c(c2)OCO3)sc1C	10	-1	3	-68	50*	37	44	75*	21	36
Cc1cccc(/N=C/c2sc3ccccc3c2O)n1	6	62*	90*	-359	80*	44	44	15	15	12
Cc1nn(-c2ccccc2)c2c1C(c1ccc(Br)s1)C(C#N)=C(N)O2 (stereo not given)	9	/	/	14	/	/	/	/	/	/
CCOC(=O)c1c(/N=C/N(C)C)sc2c1CCC2	-4	3	3	26	9	/	/	/	/	/
Nc1c(-c2ccc(Cl)cc2)cnn1-c1ccccc1	11	84*	93*	21	87*	77*	77*	94*	84*	4
Cc1ccc(C(=O)NC2(O)C(=O)c3ccccc3C2=O)cc1C	4	64*	60*	100*	64*	70*	85*	74*	2	5
CCC(CC)C(=O)N1N=C(c2ccc(NS(C)(=O)=O)cc2)CC1c1ccc(C)cc1 (stereo not given)	2	-7	10	-360	-15	/	/	/	/	/
O=C1C=C(Nc2ccccc2)c2ccccc2C1=O	17*	73*	46	-392	81*	-8	87*	72*	21	-6
Cc1ccc(/C(N)=N/OC(=O)c2cccc(F)c2)cc1	-6	29	76*	19	61*	32	49	83*	61*	48
COc1ccc(C(=O)c2c(C(F)(F)F)oc3c2C(=O)c2ccccc2C3=O)cc1	13	47	27	81*	70*	27	70*	15	72*	-6
Cc1cccc(C(=O)Nc2sc(C)c(-c3ccccc3)c2C#N)c1	-4	24	33	-47	60*	30	40	54*	31	8
O=C(Nc1nc2ccccc2[nH]1)c1cccc(Cl)c1	-2	24	68*	-8	57*	-9	17	86*	66*	8
Oc1[nH]c2ccccc2c1N=Nc1ccccc1F	2	3	75*	24	41	16	11	35	20	11
COC(=O)c1cnc(SCC(=O)c2ccccc2)n1C	2	71*	79*	13	83*	79*	77*	93*	92*	80*
Cc1ccccc1OCC(=O)O/N=C(\N)Cc1cccs1	-2	-8	-9	3	-17	/	/	/	/	/
CCOc1ccc2oc(C(=O)Nc3cc(C)ccn3)c(C)c2c1	/	90*	97*	-220	93*	38	63*	76*	83*	22
O=C(Nc1nccs1)c1cc(Cl)nc2ccccc12	5	0	0	11	-1	/	/	/	/	/
Cn1c(C(=O)Nc2ccc3c(c2)OCCO3)cc2sccc21	4	70*	79*	-13	74*	86*	85*	97*	70*	74*
O=C1CCCC1C(=O)Nc1ccc2ccccc2c1 (stereo not given)	-2	5	1	8	-29	/	/	/	/	/
SMILES	HSP90 inh	SENP8 block-1	SENP7 inh	SENP8 block-2	SENP6 inh	SENP8 confirm	SENP6 confirm	SENP7 confirm	Casp3 select	SENP luc ctr
O=C(Nc1ccc(O)cc1)C1CCCO1 (stereo not given)	4	-3	60*	5	-4	6	10	9	4	3
C=CCOC(=O)C1=C[C@@H](c2cn(C(C)=O)c3ccccc23)C[C@@H](OCCCCO)O1	7	-13	12	-43	-4	/	/	/	/	/
N/C(=N\OC(=O)c1ccc(Cl)cc1)c1cccnc1	0	36	67*	24	72*	62*	59*	86*	83*	66*
CC(=O)Nc1ccc(C2C(=O)c3ccccc3C2=O)cc1	-1	-6	3	-1	-21	/	/	/	/	/
CCOC(=O)C1=C(COC(=O)Cc2c(F)cccc2Cl)NC(=O)NC1C (stereo not given)	/	-13	-7	-4	-19	/	/	/	/	/
Cc1ccc(C)c(NC(=O)C2C3CCCC2C3c2ccccc2)c1 (stereo not given)	0	5	0	26	8	/	/	/	/	/
COc1ccc2oc(C(=O)Nc3nc(C)cs3)c(C)c2c1	/	43	61*	-348	46	17	37	72*	55*	34
CSc1cccc(NC(=O)/C=C/c2ccccc2)c1	-5	16	49	15	51*	57*	54*	81*	28	65*
Cc1cc(O)c(Sc2ncn[nH]2)cc1NS(=O)(=O)c1ccc(Cl)cc1	/	0	8	18	0	/	/	/	/	/
O=C(c1cccs1)c1coc2ccc(O)cc12	3	21	28	24	54*	41	48	77*	49	32
COc1cccc2cc(-c3nc(-c4cccs4)cs3)c(=O)oc12	-3	-10	-4	-318	-13	/	/	/	/	/
C=CCSc1nnc(-c2ccc(Cl)cc2Cl)o1	0	31	57*	12	60*	18	48	77*	56*	39
c1ccc(-c2nn[nH]n2)cc1	-1	5	2	5	-13	/	/	/	/	/
COc1ccc(NC(=O)CN(C)C(=O)CNC(=O)c2ccc3c(c2)OCO3)cc1	/	-12	-10	6	-3	/	/	/	/	/
Cc1ccccc1C(=O)Nc1ccc(Br)cn1	0	39	51*	6	59*	7	40	79*	63*	16
